Assay results reported in PubChem BioAssay (NCATS).
Results filed as inconclusive are left out. A number with no mark means an inactive call. Calls come from the whole dose curve; as a rule, active = well fitted inhibition curve with a large enough effect; inconclusive = small, poorly fitted or top-dose-only effect; inactive = no such curve, though single readings can be large or run the other way.

experiment: qHTS assay for measurement of the activity of small molecule inhibitors on Zika virus induced Caspase-3 activity in human iPSC derived neural progenitor cells (hNPCs) (AID 1224857); settings: hNPCs ZIKV-induced caspase-3/7, Caspase-Glo luminescence, 6 h; series mostly up to 45.7 µM; activity change, negative = inhibition: at the top concentration; note: nearly all actives have a fitted effect of over 65% in size
Description: National Center for Advancing Translational Sciences [NCATS]
Johns Hopkins University School of Medicine
Increase in the Caspase-3 activity indicates an activation of apoptosis cell death pathway caused by Zika virus infection in certain types of neuronal cells including human neural progenitor cells (hNPCs), astrocytes, and astrocytoma cell line (SNB-19). This cell-based caspase-3 activity assay measures the increased caspase-3 activity in the human iPSC derived neural progenitor cells (hNPCs) after a 6-hour Zika virus infection with a luminescence readout. A decrease in the luminescence signal in this assay by small molecule treatment indicates an inhibitory effect of that small molecule on the Zika virus induced caspase-3 activity that may correlate with its effect on reduction of Zika virus caused cell death.
The medium for hNPCs consists of DMEM/F12, N2 supplement (ThermoFisher, Cat.# 17502048), NEAA (ThermoFisher, Cat. # 11140050), 2 ug/ml heparin, 2 uM cyclopamine, and B27 (ThermoFisher, Cat. # 17504044). A Caspase-Glo 3/7 assay kit (catalog number G8092; Promega, Madison, WI) was used to detect caspase-3 activity induced by Zika virus infection in human cells. The reagent mixture was reconstituted as described in the protocol from the manufacturer. Polystyrene tissue culture treated and PDL coated white plates were obtained from Greiner Bio-One (Monroe, NC). Cells were seeded in 384- or 1536-well assay plates and cultured at 37 C with 5% CO2 for 16 to 20 hours. The typical cell seeding density in the 1536-well plate assay is 350 cells/well in 3 ul medium for hNPCs in tissue culture treated plates. Compounds were added to cells and incubated for one hour before addition of ZIKV solution to cells (2 FFU/cell). After incubation at 37 C with 5% CO2 for 6 hours, the reagent mixture of Caspase-Glo 3/7 assay kit was added to each well, followed by incubation at room temperature for 30 minutes. The luminescence intensity of the assay plates was measured using a ViewLux plate reader (PerkinElmer). Data were normalized by using the cell-containing wells without ZIKV as a negative control (0% induction of caspase 3/7 activity) and wells containing ZIKV infected cells (Caspase-3 activity induced) as a positive control (100% induction of caspase 3 activity). The percentage inhibitions of the increased Caspase-3 activity by small molecule inhibitors were then calculated.

Question: For `CCO[C@H](Cc1ccc(OCCc2ccc(OS(C)(=O)=O)cc2)cc1)C(=O)O`, which “activity change, negative = inhibition” value is on record?
Answer: -7.08%

Question: For `Nc1cccc2c(N)cccc12`, which “activity change, negative = inhibition” value is on record?
Answer: -2.48% [at 92.8 µM]

Question: With `CC(=O)OCC(=O)[C@@]1(O)CCC2C3CCC4=CC(=O)CC[C@]4(C)C3[C@@H](O)C[C@@]21C` (stereo not given in full) as the molecule, how does the “activity change, negative = inhibition” value read?
Answer: 11.8%

Question: With `COC(=O)C1=C(C)NC(C)=C(C(=O)OCCc2ccc(N3CCN(C(c4ccccc4)c4ccccc4)CC3)cc2)C1c1cccc([N+](=O)[O-])c1` (stereo not given) as the molecule, how does the “activity change, negative = inhibition” value read?
Answer: -2.86%

Question: With `CN1CCC(Nc2ncc3ncnc(Nc4ccc(F)c(Cl)c4)c3n2)CC1` as the molecule, how does the “activity change, negative = inhibition” value read?
Answer: 13.8%

Question: For `CC(=O)N[C@@H](CCC(N)=O)C(=O)O`, which “activity change, negative = inhibition” value is on record?
Answer: -11.8%

Question: Which “activity change, negative = inhibition” value does the source give for `CN(C)CCN(Cc1ccsc1)c1ccccn1` here?
Answer: 11%

Question: Which “activity change, negative = inhibition” value does the source give for `COCCOCC(OC)OC` here?
Answer: -10.9%

Question: For `C[C@H]1C[C@@H]2[C@H]([C@@H](O)C[C@@]3(C)[C@H]2CC[C@]3(O)C(=O)CO)[C@@]2(C)C=CC(=O)C=C12`, which “activity change, negative = inhibition” value is on record?
Answer: 6.04%

Question: Which “activity change, negative = inhibition” value does the source give for `CCCOc1ccc2c(c1)CC[C@@H]1[C@@H]2CC[C@]2(C)C(OC)CC[C@@H]12` (stereo not given in full) here?
Answer: 8.24%

Question: Which “activity change, negative = inhibition” value does the source give for `CC[C@@H]([C@H](C)O)n1ncn(-c2ccc(N3CCN(c4ccc(OC[C@@H]5CO[C@@](Cn6cncn6)(c6ccc(F)cc6F)C5)cc4)CC3)cc2)c1=O` here?
Answer: 12.9%

Question: For `CCOC(=O)N1CCC(n2c(=O)[nH]c3cc(Cl)ccc32)CC1`, which “activity change, negative = inhibition” value is on record?
Answer: 2.15%

Question: With `CN(C)c1cc2c(Nc3ccc4c(cnn4Cc4ccccc4)c3)ncnc2cn1` as the molecule, how does the “activity change, negative = inhibition” value read?
Answer: 2.72%

Question: For `Cc1coc2ccccc2c1=O`, which “activity change, negative = inhibition” value is on record?
Answer: -0.627%

Question: With `CC(=O)/C=C/C=C1/C2CCC(C2)C1(C)C` (stereo not given) as the molecule, how does the “activity change, negative = inhibition” value read?
Answer: 0.111%

Question: Which “activity change, negative = inhibition” value does the source give for `CCCCN(CCCC)C(C(N)=O)c1ccc(OC)cc1` (stereo not given) here?
Answer: -8.68%

Question: With `CC[N+](CC)(CC)CCOC(=O)C(C1CCCC1)C1CCCC1` as the molecule, how does the “activity change, negative = inhibition” value read?
Answer: 6.5%

Question: Which “activity change, negative = inhibition” value does the source give for `CO[C@@]1(NC(=O)CSC[C@@H](N)C(=O)O)C(=O)N2C(C(=O)O)=C(CSc3nnnn3C)CS[C@@H]21` here?
Answer: -7.94%

Question: With `CC1CN(c2cc3c(cc2F)c(=O)c(C(=O)O)cn3-c2ccc(F)cc2F)CCN1` (stereo not given) as the molecule, how does the activity change, negative = inhibition read?
Answer: -6.17% [at 4.53 µM]

Question: With `CCC(=O)Oc1ccc2c(c1)CC[C@@H]1[C@@H]2CC[C@@]2(C)[C@H]1C[C@@H](OC(=O)CC)[C@@H]2OC(=O)CC` as the molecule, how does the “activity change, negative = inhibition” value read?
Answer: -8.98%

Question: Which “activity change, negative = inhibition” value does the source give for `CCCC(=O)O[C@]1(C(=O)COC(=O)CC)CC[C@H]2[C@@H]3CCC4=CC(=O)CC[C@]4(C)[C@H]3[C@@H](O)C[C@@]21C` here?
Answer: -2.09% [at 20.5 µM]

Question: For `CCCc1ncc(C(=O)O)s1`, which “activity change, negative = inhibition” value is on record?
Answer: -8.88%

Question: For `COC(=O)C1=CO[C@@H](O)[C@@H]2C(CO)=CC[C@H]12`, which “activity change, negative = inhibition” value is on record?
Answer: -12.1%

Question: With `CCCCC(CC)COC(=O)c1ccccc1C(=O)O` (stereo not given) as the molecule, how does the “activity change, negative = inhibition” value read?
Answer: 0.112% [at 92.8 µM]

Question: For `CCCCCC1Nc2cc(C(F)(F)F)c(S(N)(=O)=O)cc2S(=O)(=O)N1` (stereo not given), which “activity change, negative = inhibition” value is on record?
Answer: -4.01%

Question: Which “activity change, negative = inhibition” value does the source give for `CC1(C)S[C@@H]2[C@H](NC(=O)C(c3ccccc3)S(=O)(=O)O)C(=O)N2[C@H]1C(=O)O` (stereo not given in full) here?
Answer: -7.71%

Question: With `COC(=O)c1cc(Cl)ccc1NS(=O)(=O)C(F)(F)F` as the molecule, how does the “activity change, negative = inhibition” value read?
Answer: -4.12%

Question: Which “activity change, negative = inhibition” value does the source give for `CO[C@@H]1[C@@H](O[C@@H]2O[C@H](C)[C@@H](O[C@H]3C[C@@](C)(O)[C@@H](O)[C@H](C)O3)[C@H](N(C)C)[C@H]2O)[C@@H](CC=O)C[C@@H](C)[C@@H](O[C@@H]2CC[C@H](N(C)C)[C@@H](C)O2)/C=C/C=C/C[C@@H](C)OC(=O)C[C@H]1OC(C)=O` here?
Answer: 19%

Question: With `COC(=O)c1cc(S(N)(=O)=O)ccc1OC` as the molecule, how does the “activity change, negative = inhibition” value read?
Answer: -2.66%

Question: Which “activity change, negative = inhibition” value does the source give for `COc1cc2c(cc1OC)C(=O)CC2` here?
Answer: -5.42%

Question: Which “activity change, negative = inhibition” value does the source give for `CCOc1ccccc1OCC1CNCCO1` (stereo not given) here?
Answer: 0.981%

Question: For `CC(CC(C#N)(c1ccccc1)C(C)C)N(C)C` (stereo not given), which “activity change, negative = inhibition” value is on record?
Answer: 17.5%

Question: For `Nc1c(I)cc(I)c(C(=O)N(CCC(=O)O)c2ccccc2)c1I`, which “activity change, negative = inhibition” value is on record?
Answer: 8.49%

Question: For `N[C@@H](Cn1ccc(=O)c(O)c1)C(=O)O`, which “activity change, negative = inhibition” value is on record?
Answer: 25.9%

Question: With `CC(C)=CCC/C(C)=C/CC/C(C)=C/C(=O)OCC(=O)[C@@]1(O)CC[C@H]2[C@@H]3CCC4=CC(=O)C=C[C@]4(C)[C@H]3[C@@H](O)C[C@@]21C` as the molecule, how does the “activity change, negative = inhibition” value read?
Answer: 14.7%

Question: With `O=C(O)c1cn(C2CC2)c2cc(Cl)c(F)cc2c1=O` as the molecule, how does the “activity change, negative = inhibition” value read?
Answer: 11.5%

Question: For `CCS(=O)(=O)c1ccc(OC)c(C(=O)OC)c1`, which “activity change, negative = inhibition” value is on record?
Answer: 17%

Question: With `CN(C)[C@@H]1C(=O)C(C(N)=O)=C(O)[C@@]2(O)C(=O)C3=C(O)c4c(O)cccc4C[C@H]3C[C@@H]12` as the molecule, how does the “activity change, negative = inhibition” value read?
Answer: -0.0853%

Question: For `CC(C)Cc1ccc(C(C)C(=O)OCc2ccccn2)cc1` (stereo not given), which “activity change, negative = inhibition” value is on record?
Answer: 176%

Question: With `CC(C)C[C@@H]1[C@H](c2ccccc2)OC(=O)N1CCCN1CCCCCC1` as the molecule, how does the “activity change, negative = inhibition” value read?
Answer: -2.49%
